Source: PubChem BioAssay (NCATS)
Records with an inconclusive call do not appear. A call without a number means that no potency is given here. Activity calls are given as the source filed them. Calls follow the shape of the dose curve; as a rule, active = well fitted cell-killing curve with a large enough effect; inconclusive = small, poorly fitted or top-dose-only effect; inactive = no such curve, though single readings can be large or run the other way.

Assay: qHTS of pediatric cancer cell lines to identify multiple opportunities for drug repurposing: Primary screen for SJ-GBM2 cells (AID 1347091)
Settings: SJ-GBM2 viability, CellTiter-Glo luminescence, 48 h; series mostly up to 46 µM
Excerpt: Drug repurposing or repositioning has been offered as a strategy for drug development in oncology programs. This approach has special potential for childhood cancers and other rare or orphan diseases, where the expected return on new drug development has been a disincentive to pharmaceuticals.
In this project we exploit the poly-pharmacology of drugs to discover new indications via phenotypic screening of a panel of 19 well-characterized cell lines derived from solid tumors seen in children and adolescents. The goal is to identify approved drugs with previously unrecognized anticancer properties that has the potential to reveal new mechanisms and biological processes involved in carcinogenesis or drug resistance. We employed a titration-based paradigm (quantitative high-throughput screening or qHTS), where all compounds were tested at multiple concentrations for their effect on cell viability. Concentration-response curves (CRCs) were derived directly from the primary screen, and both potency and efficacy values were used to identify compounds with robust bioactivity profiles. We screened the NIH Chemical Genomics Center (NCGC) Pharmaceutical Collection (NPC) and Mechanism Interrogation Plate (MIPE) small molecule collections of approved and investigational compounds against these cell lines; and measured metabolically active cells after 48 hours of compound treatment as a proxy for cell viability.
Assay Submitter: Nathalia J. Martinez, National Center for Advancing Translational Sciences, National Institutes of Health, Rockville, MD, USA; email: natalia.martinez@nih.gov
[1] Shen, M et al. Quantitative high-throughput phenotypic screening of pediatric cancer cell lines identifies multiple opportunities for drug repurposing. Oncotarget 2017 Dec 19;9(4):4758-4772. PMID 29435139.
The cells were obtained from University of North Carolina (UNC), Pediatric Preclinical Testing Program (PPT), and Coriell Institute (CI).
qHTS cell viability assay:
Cells were assayed in growth media at a density of 500-1,000 cells/well. Five microliters of cells were dispensed into 1,536-well, white, solid-bottom, TC-treated plates (Greiner Bio One) using a multidrop dispenser and incubated at 37 degrees C, 5% CO2, under a humidified atmosphere for 5 hours. Twenty-three nanoliters of compounds and controls (neutral control DMSO or positive control bortezomib at final concentration of 2.3 µM) were subsequently transferred by Kalypsys pintool. For primary screens, the MIPE collection was tested at 11-point dilutions (final concentrations range from 0.78 nM to 46 µM) and the NPC collection at 8-point dilutions (final concentrations range from 0.59 nM to 46 µM). Compounds tested in follow-up screens were assayed at 11-point dilutions. Cells were incubated for 48 hours, followed by addition of 3 uL of CellTiter-Glo (Promega). After a 15 min incubation at room temperature, samples were analyzed for luminescence intensity using a ViewLux High-throughput CCD imager equipped with clear filters.
Potency is read from the fitted curve at half-maximal effect.

Compound	Potency
ClCCN1CCCC1	inactive
CNC(C)(C)Cc1ccccc1	inactive
COP(=S)(OC)Oc1cc(Cl)c(Cl)cc1Cl	inactive
C[C@@H]1CC2=CC(=O)CC[C@@H]2[C@H]2CC[C@@]3(C)[C@@H](CC[C@]3(C)O)[C@@H]21	inactive
c1ccc(CN2CCNCC2)cc1	inactive
COc1cc(OC)c(OC)cc1C=O	inactive
CC(C)(C)NCC(O)c1cc(Cl)c(N)c(C(F)(F)F)c1 (stereo not given)	inactive
CCN(CC)C(=O)[C@@H]1C=C2c3cccc4[nH]cc(c34)C[C@H]2N(C)C1	inactive
CCN(CCO)CCn1c(Cc2ccccc2)nc2c1c(=O)n(C)c(=O)n2C	inactive
CC(C)NC(C)C	inactive
CN1CC[C@]23c4c5ccc(O)c4O[C@H]2[C@@H](O)C=C[C@H]3[C@H]1C5	inactive
C=C(C)[C@H]1CN[C@H](C(=O)O)[C@H]1CC(=O)O	inactive
O=C(O)c1ccc(=O)[nH]c1	inactive
CCN[C@H](C)Cc1cccc(C(F)(F)F)c1	inactive
COC1CC(=C(c2cccs2)c2cccs2)C[N+](C)(C)C1 (stereo not given)	inactive
CCC1(c2ccccc2)C(=O)N(COC)C(=O)N(COC)C1=O	inactive
COc1c2c(cc3c1OCO3)CCN(C)C2	inactive
Clc1ccc(C(c2ccc(Cl)cc2)C(Cl)(Cl)Cl)cc1	inactive
C[C@H](N)C(=O)c1ccccc1	inactive
NC(=O)CS(=O)C(c1ccccc1)c1ccccc1 (stereo not given)	inactive

Compound	Potency
O=c1c(C2CC(c3ccc(-c4ccc(Br)cc4)cc3)Cc3ccccc32)c(O)sc2ccccc12 (stereo not given)	11.9 µM (active)
O=C(N/N=C/c1ccc([N+](=O)[O-])o1)c1cc([N+](=O)[O-])cc([N+](=O)[O-])c1O	inactive
COc1cc(CCN)cc(OC)c1OC	inactive
Nc1nc(N)nc(NC2CC2)n1	inactive
CN1C(=O)CCS(=O)(=O)C1c1ccc(Cl)cc1 (stereo not given)	inactive
O=C1CN=C(c2ccccc2)c2cc([N+](=O)[O-])ccc2N1	inactive
O=C(O)CCCc1ccc(N(CCCl)CCCl)cc1	13.2 µM (active)
O=C1OC(CCN2CCCCC2)OC1(c1ccccc1)c1ccccc1 (stereo not given)	inactive
CCC1(CC)C(=O)C=CNC1=O	inactive
Nc1ccc([As](=O)(O)O)cc1	inactive
CCN[C@@H](C)Cc1ccccc1	inactive
C[C@](O)(CS(=O)(=O)c1ccc(F)cc1)C(=O)Nc1ccc(C#N)c(C(F)(F)F)c1	3.72 µM (active)
COc1cc(CC(C)N)cc(OC)c1OC (stereo not given)	inactive
CCC1(c2ccc(N)cc2)CCC(=O)NC1=O (stereo not given)	inactive
CC(=O)C1CCOC1=O (stereo not given)	inactive
C[C@]12CC[C@@H]3c4ccc(OC(=O)N(CCCl)CCCl)cc4CC[C@H]3[C@@H]1CC[C@@H]2OP(=O)(O)O	16.6 µM (active)
O=c1[nH]c2ccccc2n1C1CCNCC1	inactive
CC(C)=CC1C(C(=O)OCN2C(=O)C3=C(CCCC3)C2=O)C1(C)C (stereo not given)	21.1 µM (active)
Nc1ccccc1C(=O)O	inactive
C#CC(O)(C=CCl)CC (stereo not given)	inactive
